# According to PubChem BioAssay:
# Where “and” joins values, the source holds several entries; their conditions need not be identical. Equal entries are not always repeated. Results filed as inconclusive are left out. Calls of active or inactive are those of the source. Unless noted, no rule for the calls is given here.
# What was measured:
# [1] = circadian clock period modulators, cell-based, LOPAC library, luminescence reporter (AID 2774); conditions: circadian reporter cells, at 7 µM, actives lie on both sides;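 also: values are relative to mean of DMSO wells on each plate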
# [2] = hESC survival regulators, cell-based (AID 493140); conditions: human embryonic stem cell survival screen; stronger effect = higher value;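 also: cells exposed to compounds for four days before counting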
# [3] = tested on: Hepatitis C virus NS3 helicase; test: HCV NS3 helicase inhibitors, primary screen, biochemical, fluorescence polarization, LOPAC1280 library (AID 687035; in the data active = inhibition above about 37%); conditions: Purified HCV NS3 helicase, Cy5-dT15 ssDNA binding fluorescence polarization; stronger effect = higher value; concentration not given here
# [4] = Cy5 fluorescence quenching or enhancement artefacts, artefact control for HCV NS3 helicase inhibitor project, biochemical, LOPAC1280 (AID 687037); conditions: Cy5-DNA-NS3h complex fluorescence interference counterscreen
# [5] = sensitizers of A549 cells to miR-34 induction, primary screen, imaging, A549 dox-inducible miR-34, nuclei and caspase counts (AID 1347080;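 active = compounds whose cell count with miR-34 switched on is under 0.7 times the count with it off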); conditions: A549 miR-34 inducible, Hoechst nuclei count, 48 h
# [6] = viability rescue of complex I mutant cybrids, primary screen, cell-based, galactose medium, ATP luminescence (AID 1645843;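 active = z-score of at least 1.8 in each of two replicates, scored against plate mean and spread of sample wells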;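 also: positive z means more ATP and so rescue of galactose-driven cybrid death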); conditions: complex I mutant cybrid cells, 72 h, stronger effect = higher value
# [7] = molecular target: ATP-dependent translocase ABCB1 (Homo sapiens) (UniProt P08183); test: MDR1 (ABCB1) efflux transporter inhibition, cell-based (AID 377; in the data active = fluorescence slope change above about 50%); conditions: MDR1-expressing cells, fluorescent substrate accumulation slope; stronger effect = higher value; concentration not given here
# [8] = liver-stage malaria parasite growth inhibition, primary screen, cell-based, HepG2, luciferase luminescence, HepG2 viability (AID 624349; in the data active = parasite load remaining mostly below about 12%, no sharp cut-off; inactive = mostly above about 10%;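 also: 100% = mean of DMSO negative control wells on the same plate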); conditions: P. berghei liver stage in HepG2, luciferase luminescence, concentration not given here; parasite load remaining: stronger effect = lower value; viability: measured here: HepG2 viability without parasites
# [9] = stronger effect = lower value, cell number ratio, induced over uninduced
# [10] = measured here: relative caspase fold change +Dox/-Dox
# [11] = measured here: total cells with miR-34 induction, stronger effect = lower value
# [12] = measured here: total cells without miR-34 induction
# Sequence of ATP-dependent translocase ABCB1 (Homo sapiens) (P08183 whole entry, looked up): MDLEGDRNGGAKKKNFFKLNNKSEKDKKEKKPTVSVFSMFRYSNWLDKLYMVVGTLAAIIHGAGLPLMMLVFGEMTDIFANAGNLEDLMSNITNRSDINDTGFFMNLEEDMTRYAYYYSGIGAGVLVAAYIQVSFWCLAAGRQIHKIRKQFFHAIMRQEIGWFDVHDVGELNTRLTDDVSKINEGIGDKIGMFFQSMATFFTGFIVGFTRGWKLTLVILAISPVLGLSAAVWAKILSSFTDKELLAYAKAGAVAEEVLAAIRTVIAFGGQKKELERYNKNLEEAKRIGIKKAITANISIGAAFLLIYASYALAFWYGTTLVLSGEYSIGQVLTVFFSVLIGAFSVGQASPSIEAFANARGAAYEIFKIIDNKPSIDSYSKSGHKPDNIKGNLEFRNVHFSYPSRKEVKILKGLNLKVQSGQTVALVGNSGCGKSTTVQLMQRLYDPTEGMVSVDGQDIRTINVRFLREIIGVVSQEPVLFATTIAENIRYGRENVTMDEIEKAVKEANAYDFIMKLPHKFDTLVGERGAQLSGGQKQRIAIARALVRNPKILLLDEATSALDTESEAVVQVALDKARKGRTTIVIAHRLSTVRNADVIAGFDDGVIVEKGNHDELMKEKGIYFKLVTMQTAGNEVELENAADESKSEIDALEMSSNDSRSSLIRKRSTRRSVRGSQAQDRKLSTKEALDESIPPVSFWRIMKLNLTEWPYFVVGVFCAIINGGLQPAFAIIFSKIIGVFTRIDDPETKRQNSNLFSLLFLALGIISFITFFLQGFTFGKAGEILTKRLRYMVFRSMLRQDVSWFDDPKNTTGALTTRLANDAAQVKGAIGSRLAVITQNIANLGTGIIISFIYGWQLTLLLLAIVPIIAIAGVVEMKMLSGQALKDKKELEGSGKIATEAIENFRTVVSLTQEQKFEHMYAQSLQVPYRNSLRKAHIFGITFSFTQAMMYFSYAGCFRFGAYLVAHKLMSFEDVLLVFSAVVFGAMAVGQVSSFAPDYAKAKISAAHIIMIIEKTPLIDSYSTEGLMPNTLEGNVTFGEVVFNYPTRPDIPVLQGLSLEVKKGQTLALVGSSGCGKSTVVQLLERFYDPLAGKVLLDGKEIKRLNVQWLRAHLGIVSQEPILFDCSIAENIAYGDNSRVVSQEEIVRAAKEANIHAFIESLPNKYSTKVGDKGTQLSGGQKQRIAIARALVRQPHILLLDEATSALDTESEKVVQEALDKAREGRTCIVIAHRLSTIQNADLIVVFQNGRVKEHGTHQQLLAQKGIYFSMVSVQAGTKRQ
SMILES,period change [1],survival [2],inhibition [3],fluorescence ratio (interference) [4],"fold change [5, 9]","fold change [5, 10]","cell count [5, 11]","cell count [5, 12]",z-score [6],fluorescence slope change [7],parasite load remaining [8],viability [8]
CCCCCC(O)c1cccc(OCc2ccc3ccccc3n2)c1 (stereo not given),0.015 h (inactive),78.8 (inactive),1% (inactive),0.9 (inactive),0.911 (inactive) and 0.978 (inactive),1.06 and 0.946,5590 and 5690,6140 and 5820,,,,
CC(=O)O[C@]1(C(C)=O)CCC2C3C=C(C)C4=CC(=O)CC[C@]4(C)C3CC[C@@]21C (stereo not given in full),,,,,0.943 (inactive),1.2,6760,7170,-0.29 (inactive),,,
N#C/C(=C\c1ccc(O)c(O)c1)C(=O)NCCCNC(=O)/C(C#N)=C/c1ccc(O)c(O)c1,-0.285 h (inactive),,37% (active),1 (inactive),0.987 (inactive),1.18,9720,9850,-0.275 (inactive),,,
N=c1c[n+](N2CCOCC2)[n-]o1,0.03 h (inactive),,-1% (inactive) and -5% (inactive),1 (inactive),1 (inactive) and 0.984 (inactive),2.22 and 1.55,10300 and 10500,10300 and 10700,-0.02 (inactive) and 0.005 (inactive),,,
O=C1O/C(=C/Br)CCC1c1cccc2ccccc12 (stereo not given),-0.24 h (inactive),,0% (inactive),1 (inactive),0.964 (inactive),0.87,4330,4490,,,,
NCCC1CCCC(CCN)N1 (stereo not given),0.21 h (inactive),,-7% (inactive),0.9 (inactive),1.09 (inactive),1.24,10800,9840,0.405 (inactive),,,
CC[C@@]1([C@@H]2O[C@@H]([C@H]3O[C@@](O)(CO)[C@H](C)C[C@@H]3C)C[C@@H]2C)CC[C@H]([C@]2(C)CC[C@]3(C[C@H](O)[C@@H](C)[C@@H]([C@@H](C)[C@@H](OC)C(C)C(=O)O)O3)O2)O1 (stereo not given in full),,0.417 (inactive),,,1.05 (inactive),1.84,1810,1730,,168% (active),,
N=C(N)c1ccc(OCCCCCOc2ccc(C(=N)N)cc2)cc1 (tested in a mixture with another compound),0.16 h (inactive),,-1% (inactive),1 (inactive),1.03 (inactive),0.748,3790,3670,-1.29 (inactive),,,
Cc1ccc2c(c1)C(N1CCN(C)CC1)=Nc1cccnc1N2,0.2 h (inactive),,-2% (inactive),1 (inactive),1 (inactive),1.15,8670,8630,0.01 (inactive),,,
NCCC(=O)NCCc1cnc[nH]1,0.085 h (inactive),7.75 (inactive),,,0.903 (inactive),1.35,9030,10000,,,133% (inactive) and 73.6% (inactive),94% and 70.5%
Nc1ccn([C@@H]2O[C@H](CO)[C@@H](O)[C@@H]2O)c(=O)n1,-0.07 h (inactive),,-4% (inactive),0.9 (inactive),0.984 (inactive),1.55,1860,1890,-0.93 (inactive),,,
C=C1CC[C@H](O)C/C1=C/C=C1\CCC[C@]2(C)[C@@H]([C@H](C)CC[C@@H](O)C(C)(C)O)CC[C@@H]12,,80.4 (inactive),,,1.03 (inactive),1.15,5660,5500,,,,
CCCCC[C@H](O)CC[C@H]1[C@H](O)CC(=O)[C@@H]1CCCCCCC(=O)O,,89 (inactive),,,0.898 (inactive) and 0.911 (inactive),0.955 and 1.31,5150 and 5260,5740 and 5770,,,,
CCCCCC(=O)CC[C@@H]1[C@@H](C/C=C\CCCC(=O)O)[C@@H](O)C[C@H]1O,,82.4 (inactive),,,0.925 (inactive),1.4,5510,5950,,,,
CCCCC[C@H](O)/C=C/[C@@H]1[C@H](C/C=C\CCCC(=O)O)[C@@H](O)C[C@H]1O,,105 (inactive),,,0.908 (inactive) and 0.973 (inactive),1.37 and 1.68,6000 and 5340,6610 and 5490,,,,
CCCCCCCCCC(=O)OCC(CO)OC(=O)CCCCCCCCC (stereo not given),,93.4 (inactive),,,1.02 (inactive),0.801,4940,4860,,,,
Cn1c(-c2ccc3c(c2)OCO3)cc(=O)c2ccccc21,,4.17 (inactive),,,0.89 (inactive),1.11,8470,9520,,6.8% (inactive),95.4% (inactive),95.4%
